# TRPML1 inh: inhibitors of human TRPML1 channel | activity change, negative = inhibition, % (no concentration beside the values) | actives 0.02% (n = 390,000) | TRPML1-inducible cells, Ca2+ dye fluorescence, FDSS; stronger effect = lower value; inhibition of EC80 agonist-evoked calcium signal | AID 624415 | Q9GZU1; in the data active = activity change below about -50%; inconclusive = between about -30% and that limit;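 note: stimulus is agonist 54-4 at its EC80 concentration; % is set by controls: 0 for no effect and ±100 for the full control effect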
#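 TRPML1-DL cells, Tet-induced overnight (~16 h, 37 °C) at 1,500 cells/well, were loaded with Ca8 no-wash dye plus quencher for 45-90 min at room temperature. Compounds were pinned during FDSS kinetic reading; agonist 54-4 at EC80 (4 uM final) then added.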
# TRPML1 agonist: human mucolipin-1 channel agonism | Q9GZU1 | TRPML1-expressing cells, Ca2+ dye fluorescence, FDSS | activation, % (concentration not given with the values) | actives 0.12% (n = 410,000); in the data active = activation above about 50%; inconclusive = mostly about 30% to 49%; note: 0% is about no effect
#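 Cells: TRPML1-DL, 1X Tet inducer, ~16 h at 37 degrees C/5% CO2. Dye: ABD Ca8 no-wash + quencher, 45-90 min RT. Read: 10 s baseline, compound add, 110 s agonist phase; 54-4 EC80 (4uM final), 110 s antagonist phase.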
# TRPV1 agonist: activates the human vanilloid receptor TRPV1. TRPV1-expressing cells, Fluo-8 calcium influx, agonist mode. Q8NER1. activation, % at 8.33 µM. actives 0.19% (n = 320,000); in the data active = activation above about 80%; inconclusive = between about 30% and that limit; note: 0% is about no effect
#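 Cells expressing TRPV1 were dye-loaded with Fluo-8 and read kinetically: 10 s baseline, 3 min after compound (agonist portion), then 2 min after EC20 capsaicin (allosteric enhancer portion). Calcium-bound dye fluorescence at 480/520 nm.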
# TRPV1 potentiator: enhances activation of the human vanilloid receptor TRPV1. Q8NER1. TRPV1-expressing cells, Fluo-8 calcium influx, capsaicin EC20 potentiation. potentiation, % at 8.33 µM. actives 0.02% (n = 320,000); in the data active = potentiation above about 80%; inconclusive = between about 30% and that limit; note: 0% is about no effect
#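 TRPV1-expressing cells were cultured overnight at 35.5C and loaded with Fluo-8 calcium dye for 40 to 90 min at room temperature. After a 10 s baseline, compound was added and calcium influx was read kinetically for 3 min (ex 480/em 520 nm).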
# An asterisk follows results filed as active; ? = inconclusive; . = no result shown. Shown are actives, neighbours in structure and some others; about 0.27% of the full set was active somewhere.
SMILES,TRPML1 inh,TRPML1 agonist,TRPV1 agonist,TRPV1 potentiator
O=c1cc(C(F)(F)F)c2cc3c4c(c2o1)CCCN4CCC3,-1.1,106.0*,?,6.5
CN1/C(=C\C=C2C(=O)NC(=S)NC2=O)C(C)(C)c2ccccc21,-17.7,116.7*,98.2*,-12.2
O=[N+]([O-])c1ccc(N2CCCCC2)c2ncccc12,32.5,0.0,3.3,7.0
NCC(=O)c1cccc([N+](=O)[O-])c1,.,-0.2,.,.
O=C(Nc1ccc(Br)cc1C(=O)c1ccccc1)c1ccccc1,-18.5,-0.9,.,.
O=C(Cn1nc(-c2ccc(Cl)cc2)ccc1=O)N1CCC2(CC1)OCCO2,23.9,0.0,5.6,105.2*
O=[N+]([O-])c1ccc(NCc2ccccc2)c2nonc12,-16.9,77.5*,126.2*,-7.4
C=Cn1c(P(=S)(N2CCOCC2)N2CCOCC2)cc2c1CCCC2,-4.2,68.0*,17.5,-13.8
C[C@@H](C1CC[C@@]2(O)C3=CC(=O)[C@@H]4C[C@@H](O)[C@@H](O)C[C@]4(C)[C@H]3CC[C@]12C)[C@H](O)CCC(C)(C)O (stereo not given in full),43.4,0.7,.,.
Nc1ccc2ccc3cccc[n+]3c2c1,-7.1,86.7*,8.0,-13.6
O=C(Nc1ccc(Br)cc1C(=O)c1ccccc1Cl)c1ccccc1F,-24.4,77.4*,.,.
O=P1(Oc2ccccc2)CC=CC(COC(c2ccccc2)(c2ccccc2)c2ccccc2)O1 (stereo not given),-12.6,1.4,.,.
O=[N+]([O-])c1ccc(N2CCCCCC2)c2nonc12,-21.4,110.2*,?,-19.5
C[C@H]1CCCC=CC2C[C@H](O)C[C@@H]2[C@H](O)C=CC(=O)O1 (stereo not given in full),.,-0.2,.,.
C[n+]1c(-c2ccccc2)c2cc(N)ccc2c2ccc(N)cc21,10.1,-0.2,7.7,-0.8
Nc1ncc(P(=S)(N2CCOCC2)N2CCOCC2)s1,0.7,-0.1,-1.4,5.7
